Compound activity deposited in PubChem by National Center for Advancing Translational Sciences (NCATS).
KB-V1 cytotox – KB-V1 MDR subline cytotoxicity; KB-V1 MDR cells viability, CellTiter-Glo, 72 h; hit rate 3.4% among 400,000; Potency, µM (series often up to 46.1 µM), usual class: cytotoxic; further: nearly all actives have a fitted effect of over 60% in size
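KB-V1 MDR subline cells in DMEM (phenol-red free, 10% FBS) exposed to compounds in qHTS concentration series for 72 h at 37 degrees C. Viability read by CellTiter-Glo luminescence; concentration-effect curves fitted after normalization and correction.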
DT40 TDP1 no CPT – qHTS for Inhibitors of human tyrosyl-DNA phosphodiesterase 1 (TDP1): qHTS in cells in absence of CPT | DT40 Tdp1-/- hTDP1 cells, no CPT, ATP luminescence, 48 h | Potency, µM (highest dose often 46.2 µM), hits mostly inhibitors | hit rate 15% among 420,000 | AID 686978, 2013; further: nearly all actives have a fitted effect of over 55% in size
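Camptothecin absent (DMSO only). Human TDP1-complemented DT40 knockout cells, 400 cells/well, 37 °C for minimum 48 hr; ATP measured via CellTiter-Glo, 30 min dark incubation, luminescence.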
DT40 TDP1 CPT – growth inhibition of DT40 Tdp1-/-;hTDP1 cells with camptothecin (screen for TDP1 inhibitors) | Potency, µM (top dose mostly 46.2 µM), usual class: inhibitors | hit rate 12% among 420,000 | chicken DT40 Tdp1-/-;hTDP1 cells + 20 nM CPT, ATP luminescence, 48 h; further: nearly all actives have a fitted effect of over 55% in size
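Cell growth measured by CellTiter-Glo luminescence after a minimum 48 h, 37 C compound exposure with 20 nM CPT in Tdp1-knockout DT40 cells stably expressing hTDP1, seeded 400/well; qHTS titration format.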
KB-3-1 tox – kills parental KB-3-1 adenocarcinoma cells; Potency, µM (highest dose often 46.1 µM), actives largely listed as cytotoxic; KB-3-1 viability, CellTiter-Glo ATP luminescence, 72 h; AID 1347075; hit rate 1.4% among 400,000; further: nearly all actives have a fitted effect of over 60% in size
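Luminescent ATP read-out (CellTiter-Glo) measures survival of drug-naive KB-3-1 cells after 72 h compound exposure at 37 °C. Titration series was screened from lowest to highest concentration, with DMSO vehicle plates as background controls.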
HT1080 IDH1KD tx – toxicity to HT-1080 IDH1 knockdown cells (counter line). hit rate 2% among 360,000. HT-1080 IDH1 knockdown viability, ATP luminescence, 48 h. Potency, µM (titrated, usually from 46.1 µM), actives largely listed as cytotoxic
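Assay cells: HT-1080 with IDH1 knockdown, 750 per well, RPMI/5% FBS. Exposure: 48 h at 37 °C following 2 h pre-incubation. Read: CellTiter-Glo luminescence; fitted concentration-response, curve class assigned.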
HT1080-NT tox – kills 2HG-producing HT-1080-NT fibrosarcoma cells; HT-1080-NT fibrosarcoma viability, CellTiter-Glo ATP luminescence, 48 h; hit rate 1.6% among 360,000; AID 686970; Potency, µM (top dose mostly 46.1 µM), usual class: cytotoxic;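 further: NT is the 2HG producing partner of a matched IDH1 knockdown line; nearly all actives have a fitted effect of over 55% in size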
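A 48-hour cytotoxicity screen used HT-1080-NT cells plated 2 hours before compound delivery. ATP-based CellTiter-Glo luminescence measured viability, normalized to DMSO and no-cell controls.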
Large screens that a line does not name were inactive. Sampled rows, rich in hits. Any-hit rate of the full collection: about 19%. The call rests on the fitted dose curve; in most records, active means well fitted curve in the direction sought with a large enough effect; inconclusive means small, poorly fitted or top-dose-only effect, or another doubt; inactive means no such curve, though single readings can be large; an effect the other way counts as inactive or inconclusive.

CC(C)C(NS(=O)(=O)c1ccc2c(c1)oc(=O)n2C)C(=O)N1CCN(c2cccc(Cl)c2)CC1 (centres undefined)	DT40 TDP1 no CPT inconclusive, DT40 TDP1 CPT inconclusive (no result: HT1080 IDH1KD tx, HT1080-NT tox)
CCOC(=O)C1CCCN(C(=O)CN2C(=O)C(CC)Oc3ccc(C)cc32)C1 (centres undefined)	DT40 TDP1 CPT inconclusive
Cc1cccc2cc(CN(Cc3cccnc3)C(=S)NCCCN(C)C)c(=O)[nH]c12	DT40 TDP1 no CPT inconclusive, DT40 TDP1 CPT 13µM
COc1ccc(OC)c(Nc2cc(C(=O)NCCCN3CCOCC3)c3ccccc3n2)c1	KB-V1 cytotox 18.4µM, DT40 TDP1 no CPT 23.1µM, DT40 TDP1 CPT inconclusive, HT1080 IDH1KD tx inconclusive
CN(C)c1cccc(C(=O)OCCCC(=O)c2ccc(F)cc2)c1	none (no result: KB-V1 cytotox, KB-3-1 tox)
O=C1[C@@H]2Cc3c([nH]c4ccccc34)C(c3ccccc3)N2C(=O)CN1C1CCN(Cc2ccccc2)CC1 (some centres undefined)	DT40 TDP1 no CPT 16.4µM, DT40 TDP1 CPT 16.4µM, HT1080 IDH1KD tx inconclusive, HT1080-NT tox inconclusive
Cc1ccc(-c2nnn(CC(=O)N(CC(=O)NC3CCCC3)c3ccccc3F)n2)o1	KB-V1 cytotox inconclusive
CCN(CC)c1ccc(NC(=S)NC(=O)c2ccco2)cc1	KB-V1 cytotox inconclusive, DT40 TDP1 no CPT 18.4µM, DT40 TDP1 CPT 18.4µM, HT1080 IDH1KD tx inconclusive
CCOC(=O)C(C)Oc1cccc2c(=O)n(CC(=O)NCc3ccc4c(c3)OCO4)ccc12 (centres undefined)	KB-V1 cytotox 7.3µM, DT40 TDP1 no CPT 2.3µM, DT40 TDP1 CPT 2.6µM, KB-3-1 tox 6.5µM, HT1080 IDH1KD tx inconclusive, HT1080-NT tox inconclusive
COC(=O)[C@@]12C[C@@H](CC(=O)N3CCOCC3)C(=O)N(Cc3ccco3)C1=CCC(C)(C)C2	none
C/C(=N\NC(=O)c1cccc([N+](=O)[O-])c1)c1cccc(NC(=O)C2CC2)c1	DT40 TDP1 no CPT inconclusive, HT1080 IDH1KD tx inconclusive, HT1080-NT tox inconclusive
COc1ccc(C(C)(O)c2nc(-c3cccc(C(=O)O)c3)cs2)cc1 (centres undefined)	none
COc1ccc2c(c1)cc1c(=O)n(CC(=O)NCCc3ccccc3)nc(C)n12	none (no result: HT1080 IDH1KD tx, HT1080-NT tox)
Cc1cc2nc(-c3ccccc3)c(Cc3ccccc3)n2c(C)c1Br	DT40 TDP1 no CPT inconclusive, DT40 TDP1 CPT 23µM, HT1080-NT tox inconclusive
Nc1nc[nH]c(=O)c1N=Cc1ccccc1	none
O=C(NC1CCCC1)c1cn(C2CCN(Cc3cccc4cccnc34)CC2)nn1	none (no result: KB-V1 cytotox, KB-3-1 tox, HT1080 IDH1KD tx, HT1080-NT tox)
CCOC(=O)C1=C(CC)OC(N)=C(C#N)C1c1cccs1 (centres undefined)	HT1080 IDH1KD tx 22.4µM, HT1080-NT tox inconclusive
CC(C)c1ccc(NC(=O)C2CCN(S(=O)(=O)c3ccc4c(c3)C(C)(C)C(=O)N4C)CC2)cc1	DT40 TDP1 no CPT inconclusive, DT40 TDP1 CPT 16µM
COc1ccccc1-c1csc(C(C)(O)c2cccc(F)c2)n1 (centres undefined)	DT40 TDP1 no CPT 16.4µM, DT40 TDP1 CPT 13µM, HT1080 IDH1KD tx inconclusive
Cc1ccccc1N=Nc1c(C)[nH]n(-c2ccccc2)c1=O	none
Cc1nc([N+](=O)[O-])c(N2CCN(Cc3ccccc3)CC2)n1Cc1ccccc1	DT40 TDP1 no CPT inconclusive, DT40 TDP1 CPT inconclusive
COc1ccc(C(=O)OCC(=O)c2ccco2)cc1[N+](=O)[O-]	KB-V1 cytotox inconclusive
CCOc1ccc(N2C(=O)S/C(=C\c3ccc(O)c(OCC)c3)C2=O)cc1	DT40 TDP1 no CPT 16µM
COc1ccc(C(C(=O)NC(C)(C)C)N(C(=O)CCC(=O)Nc2cc(C)on2)c2ccccc2F)cc1 (centres undefined)	DT40 TDP1 no CPT inconclusive
O=S(=O)(Cc1ccccc1)N1CCN(Cc2ccc(Br)cc2)CC1	none
Cc1ccccc1C(=O)N1CCC(C(=O)Nc2ccc(S(=O)(=O)N3CCCCC3)cc2)CC1	KB-V1 cytotox inconclusive, DT40 TDP1 no CPT 12µM, DT40 TDP1 CPT 16µM, KB-3-1 tox inconclusive
COc1ccc(-c2nc(CCNC(=O)c3cc(OC)c(OC)c(OC)c3)cs2)cc1	DT40 TDP1 no CPT 13µM, DT40 TDP1 CPT 13µM (no result: KB-V1 cytotox, KB-3-1 tox, HT1080 IDH1KD tx, HT1080-NT tox)
CCN(CC)c1ccc(NC(=O)c2cc(C)nc3c2c(C)nn3-c2ccc(C)cc2)c(C)c1	DT40 TDP1 no CPT inconclusive, DT40 TDP1 CPT inconclusive (no result: HT1080 IDH1KD tx, HT1080-NT tox)
COc1ccccc1OCC(O)Cn1c(=N)n(CCN2CCCCC2)c2ccccc21 (centres undefined)	DT40 TDP1 no CPT 16.4µM, DT40 TDP1 CPT inconclusive, KB-3-1 tox inconclusive, HT1080 IDH1KD tx inconclusive, HT1080-NT tox inconclusive
CCN(C(=O)CSc1nc(-c2ccccc2)no1)c1cccc(C)c1	DT40 TDP1 no CPT 1.46µM, DT40 TDP1 CPT 1.64µM, KB-3-1 tox 6.51µM (no result: HT1080 IDH1KD tx, HT1080-NT tox)
S=C(Nc1ccc(CN2CCCCC2)cc1)Nc1cccc(Cl)c1Cl	DT40 TDP1 no CPT 18µM, DT40 TDP1 CPT inconclusive (no result: KB-V1 cytotox, KB-3-1 tox)
Cc1cccc(C)c1NC(=O)NCc1ccco1	none
O=C(COc1ccccc1)N[C@@H]1c2ccccc2CC[C@H]1OCc1ccccc1	DT40 TDP1 no CPT 25.9µM, DT40 TDP1 CPT inconclusive, HT1080 IDH1KD tx inconclusive
CCn1c(N2CCN(S(=O)(=O)c3ccc(F)cc3)CC2)nc2ccccc21	KB-V1 cytotox 11.6µM, DT40 TDP1 no CPT 14.6µM, DT40 TDP1 CPT inconclusive, KB-3-1 tox inconclusive
